USP10 block – inhibitors of human USP10 deubiquitinase | Ubiquitin carboxyl-terminal hydrolase 10 (Homo sapiens), Q14694 | purified USP10, Ub-rhodamine fluorescence, 60 min | inhibition, % at 20 µM | actives 1.1% (n = 47,000) | AID 1645856, 2021
UCHL1 inh – inhibitors of human UCHL1 deubiquitinase; purified UCHL1, Ub-rhodamine cleavage fluorescence; AID 1645859, 2021; actives 0.2% (n = 47,000); inhibition, % at 20 µM
OTUD3 block – inhibitors of human OTUD3 deubiquitinase; purified OTUD3, Ub-rhodamine fluorescence, 2 h; inhibition, % at 25 µM; actives 0.7% (n = 47,000); AID 1645858, 2021; OTU domain-containing protein 3 (Homo sapiens), Q5T2D3
Target sequence (Q5T2D3 whole entry, looked up, the tested form may be a part): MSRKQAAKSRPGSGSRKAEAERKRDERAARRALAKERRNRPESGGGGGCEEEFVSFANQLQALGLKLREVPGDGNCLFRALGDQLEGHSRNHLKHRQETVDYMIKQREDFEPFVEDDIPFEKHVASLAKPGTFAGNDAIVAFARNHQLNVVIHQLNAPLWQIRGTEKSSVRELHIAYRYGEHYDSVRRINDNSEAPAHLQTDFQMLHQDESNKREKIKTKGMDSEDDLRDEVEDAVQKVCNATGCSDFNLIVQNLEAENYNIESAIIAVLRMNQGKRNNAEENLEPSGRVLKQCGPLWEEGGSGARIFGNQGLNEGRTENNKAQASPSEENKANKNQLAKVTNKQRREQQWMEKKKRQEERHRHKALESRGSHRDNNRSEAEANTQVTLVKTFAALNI
USP7 inh – inhibitors of human USP7 deubiquitinase | Ubiquitin carboxyl-terminal hydrolase 7 (Homo sapiens), Q93009 | purified USP7, Ub-rhodamine cleavage fluorescence | inhibition, % at 20 µM | actives 0.3% (n = 47,000) | AID 1645854, 2021
USP8 inh – inhibitors of human USP8 deubiquitinase; Ubiquitin carboxyl-terminal hydrolase 8 (Homo sapiens), P40818; purified USP8, Ub-rhodamine cleavage fluorescence, 30 min; inhibition, % at 20 µM; actives 4.2% (n = 47,000)
USP28 block – inhibitors of human USP28 deubiquitinase; purified USP28, Ub-rhodamine cleavage fluorescence, 30 min; actives 3% (n = 47,000); AID 1645857, 2021; inhibition, % at 25 µM
Each line names hits and unclear results; the compound was inactive in the other large screens. An excerpt weighted towards active compounds, which were near 6.8% of everything screened. Cut-off read from the data, not from the text of the source: active = inhibition above about 30%; inactive = the rest.

FC(F)(F)c1cc(C(F)(F)F)c2sc(Nc3ccccc3)nc2n1	USP8 inh 92
CC(C)c1nc(C2CCCN2C(=O)c2ccc(N(C)C)nn2)no1 (centres undefined)	none
O=c1c(-c2ccc(O)c(O)c2)coc2cc(O)ccc12	none
COc1ccc(Nc2nc(C(=O)NCc3ccc4c(c3)OCO4)cc3occc23)cc1	USP10 block 33.1, USP8 inh 67.1
CCOc1ccc(-c2ccc3nnc(SCC(=O)Nc4cccc(C(C)=O)c4)n3n2)cc1	USP28 block 43.4
COc1ccc2nc(NC(=O)c3cc4ccc5cccnc5c4[nH]3)sc2c1	USP10 block 32.7, USP8 inh 79.9
Clc1cncc(Oc2nc(-c3cccnc3)nc3ccccc23)c1	none
Cn1c(=O)c2c(ncn2CCOc2ccc(Br)cc2)n(C)c1=O	none
COc1cccc2cc(-c3nnc(SCC(=O)c4ccc(F)cc4)n3C)oc12	USP8 inh 39
CC(C)c1cccc(OCCOCCN2CCNCC2)c1	USP28 block 48.0
CCC(=O)N1CCCc2ccc(NC(=O)c3cccc(OC)c3)cc21	USP28 block 37
O=c1[nH]c(C2CCN(S(=O)(=O)c3ccc(S(=O)(=O)N4CCOCC4)cc3)CC2)nc2c1nnn2Cc1ccc(F)cc1	USP10 block 45, UCHL1 inh 31, USP7 inh 30, USP8 inh 89
Cc1cccc(C(=O)OCC(=O)NCCc2ccccc2)c1O	none
Cc1ccc(CNC(=O)c2c(O)c3ccccc3[nH]c2=O)cc1	USP8 inh 40
CC(=O)Nc1ccc(N2C(=O)c3cc(-c4ccco4)nn3CC2(C)C(=O)NCc2ccc(F)cc2)cc1 (centres undefined)	USP8 inh 39
CCOC(=O)c1cc(C#N)c(N2CCCNCC2)nc1C(F)(F)F	none
Cc1ccc(Cl)cc1NC(=O)C1CCCN1C(=O)Oc1ccccc1 (centres undefined)	none
COc1ccc2c(c1)CCc1c-2n[nH]c1C(=O)N1CCC(Cc2ccccc2)CC1	none
CC1CC(=O)N(Cc2ccc([N+](=O)[O-])cc2)c2ccccc2S1 (centres undefined)	USP28 block 62.5
Cc1nc2c(c(C)c1CCC(=O)NCc1ccccc1Cl)c(=O)n(C)c(=O)n2C	none
Cn1ccnc1C1(O)CCN(Cc2ccc(F)cc2)CC1	none
COc1cc2nc(CN3CCN(c4ccccc4F)CC3)[nH]c(=O)c2cc1OC	none
O=C(NCC(=O)N1CCCCC1)c1cccc(-c2ccc(CC3CCCNC3=O)cc2)c1 (centres undefined)	none
Cc1ccccc1-c1nnc(SCC(=O)N(C)Cc2ccccc2)n1C	none
CCn1c(SCC(=O)N2CCc3ccccc32)nnc1-c1ccc(C)c(Cl)c1	none
O=C(CN1CCc2ccccc21)Nc1cc(C(=O)O)ccc1O	USP8 inh 49
Cc1nnc(-c2ccc3ccn(CC(=O)N4CCN(c5ccccc5)CC4)c3c2)o1	USP10 block 47.3, OTUD3 block 72.8, USP8 inh 96.4
CN1C[C@@]23CN(C(=O)c4cccnc4)C[C@@H](C[C@@H]2S1(=O)=O)O3	none
CC(C)(C)c1ccccc1NC(=O)c1ccc2c(c1)SC1=NS(=O)(=O)CCN12	USP28 block 31.1
CC(=O)c1cc2c(cc1NC(=O)c1oc3c(c1C)-c1[nH]ncc1CC3)OCO2	USP8 inh 30.7
